# Compound activity (PubChem BioAssay)
# IL1B secr inh = inflammasome signaling inhibition, IL-1 beta readout; activity change, % at 57.5 µM; THP-1 LPS/ATP IL-1B secretion, AlphaLISA, 16 h; active compounds read low; 4.7% of 360,000 active; AID 743279; in the data active = activity change below about -50%; inconclusive = mostly about -30% to -49%
#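 THP-1 cells pretreated 1 hr with compounds (up to 57.5 uM final), then stimulated with LPS (250 ng/mL final) plus ATP (1.25 mM final); secreted IL-1B measured by AlphaLISA after 16 hr, decreased signal indicating inhibition.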
# TDP1 cell CPT = DT40-hTDP1 cell growth loss with CPT. chicken DT40 Tdp1-/-;hTDP1 cells + 20 nM CPT, ATP luminescence, 48 h. Potency, µM (top dose mostly 46.2 µM), for the others: at the highest dose activity change, negative = growth inhibition, most hits filed as inhibitors. 12% of 420,000 active. AID 686979; note: potency is the fitted concentration of half-maximal effect; nearly all actives have a fitted effect of over 55% in size
#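 Chicken DT40 Tdp1-/- cells complemented with human TDP1, 400 cells/well, exposed to compounds plus 20 nM camptothecin for at least 48 h at 37 C; viability read as ATP content by CellTiter-Glo luminescence.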
# RORgamma inh = inhibitors of mouse ROR gamma transcriptional activity; Potency, µM (titrated, usually from 53.6 µM), for the others: at the top dose activity change, negative = inhibition, actives largely listed as inhibitors; P51450; Drosophila S2 Gal4-RORgamma UAS-luciferase reporter, 20 h; AID 2551; 5.4% of 310,000 active; note: potency is the fitted concentration of half-maximal effect; nearly all actives have a fitted effect of over 60% in size
# Target sequence (P51450 whole entry, looked up, the tested form may be a part): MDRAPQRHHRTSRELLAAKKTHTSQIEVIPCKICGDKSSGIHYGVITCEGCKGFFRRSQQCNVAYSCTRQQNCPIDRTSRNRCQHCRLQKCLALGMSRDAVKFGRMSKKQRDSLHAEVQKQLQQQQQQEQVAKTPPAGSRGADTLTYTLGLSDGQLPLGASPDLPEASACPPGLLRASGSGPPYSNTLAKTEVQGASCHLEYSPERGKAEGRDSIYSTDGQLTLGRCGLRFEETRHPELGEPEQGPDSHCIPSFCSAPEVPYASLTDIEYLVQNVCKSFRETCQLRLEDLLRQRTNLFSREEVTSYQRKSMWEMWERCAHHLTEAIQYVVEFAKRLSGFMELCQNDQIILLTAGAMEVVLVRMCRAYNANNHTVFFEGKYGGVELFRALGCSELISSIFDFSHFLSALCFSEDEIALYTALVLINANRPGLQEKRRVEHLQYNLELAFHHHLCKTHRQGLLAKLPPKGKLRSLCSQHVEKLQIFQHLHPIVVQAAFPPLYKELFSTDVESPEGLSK
#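 Drosophila Schneider cells stably carrying a metallothionein-driven Gal4 DBD–ROR gamma fusion and a UAS-Photinus luciferase reporter were exposed to compound for 1 hr, then induced with copper sulfate (700 uM final) for 20 hr at ambient temperature before luminescence reading.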
# TDP1 cell noCPT = qHTS for Inhibitors of human tyrosyl-DNA phosphodiesterase 1 (TDP1): qHTS in cells in absence of CPT; DT40 Tdp1-/- hTDP1 cells, no CPT, ATP luminescence, 48 h; Potency, µM (highest dose often 46.2 µM), for inactives: at the top dose activity change, negative = growth inhibition, hits mostly inhibitors; 15% of 420,000 active; AID 686978, 2013; note: potency is the fitted concentration of half-maximal effect; nearly all actives have a fitted effect of over 55% in size
#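 Readout: luminescence from CellTiter-Glo after 30 min in the dark at RT. Cells: DT40 Tdp1-/- with stable hTDP1, 400/well. Exposure: compounds alone, ≥48 hr, 37 °C.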
# LDHA inh = blocks human lactate dehydrogenase A; 0.15% of 480,000 active; P00338; activity change, % (values are at about 110 or 230 µM); purified LDHA, NADH/diaphorase-resazurin fluorescence; active compounds read low; AID 1347041; in the data active = activity change below about -30%; inconclusive = mostly about -25% to -30%;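 note: plate controls were DMSO wells for no effect and wells without enzyme for full effect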
#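 LDH5 2 nM; NADH 0.06 mM, pyruvate 0.2 mM; 200 mM Tris pH 7.4, EDTA, Tween-20; 5 min RT. Detection: diaphorase 0.133 mg/mL + resazurin 37 µM, fluorescence ex540/em590 at 0 and 20 min; normalized to enzyme-free and DMSO wells.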
# VP16 counter = counter-screen for ROR gamma inhibitors: Gal4-VP16 reporter; AID 2546; Potency, µM (top dose mostly 53.6 µM), for inactives: at the highest dose activity, negative = inhibition, actives largely listed as inhibitors; 3.5% of 310,000 active; Drosophila S2 Gal4-VP16 UAS-luciferase, luminescence, 20 h;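 note: Gal4-VP16 expression switched on by copper sulfate through the metallothionein promoter; potency is the fitted concentration of half-maximal effect; nearly all actives have a fitted effect of over 50% in size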
# * hit, by the source's call; ? = inconclusive; . = not tested or not shown; [ ] = remark or other dose. Most compounds without a hit are left out; they make up all but 18% or so of the library. Unless noted, calls come from the whole dose curve; as a rule, active = well fitted curve in the direction sought with a large enough effect; inconclusive = small, poorly fitted or top-dose-only effect, or another doubt; inactive = no such curve, though single readings can be large; an effect the other way counts as inactive or inconclusive. Unless noted, % is set by controls: 0 for no effect and ±100 for the full control effect.
SMILES,IL1B secr inh,TDP1 cell CPT,RORgamma inh,TDP1 cell noCPT,LDHA inh,VP16 counter
Cc1ccc(-c2nc3cccnc3s2)cc1NS(=O)(=O)c1ccc2c(c1)OCCO2,17.6,?,?,?,-4.2,-7.5%
CCC(C)CCN1C(Nc2ccccc2)=NC[C@@H]1C (stereo partly specified),4.7,?,-10.4%,11.6µM*,-0.2,1.3%
Cc1c2cnn(CC(=O)NCCCN3CCCCC3)c(=O)c2c(C)n1Cc1ccccc1,-21.8,-19.3%,-10.0%,-24.2%,2.5,-2.2%
Cn1nc(-c2ccc3c(c2)OCCO3)c2ccccc2c1=O,36.6,?,-1.1%,20.6µM*,-9.5,?
Nc1ccc(-c2cnc(N)c(C(=O)c3cccnc3)n2)cn1,-91.2*,1.84µM*,.,3.66µM*,0.0,.
Cc1cc(-c2nnc(CCC(=O)N(C)Cc3cccc4ccccc34)o2)no1,42.5,-23.4%,43.7%,-22.2%,4.0,-0.1%
Cc1ccc(C(=O)N/N=C2/CC(=O)CC(C)(C)C2)cc1,.,.,.,.,-8.2,.
CCC(CC)C(=O)c1c[nH]c(C(=O)NCc2ccccc2OC)c1,-12.1,20.6µM*,?,?,-5.4,?
Cc1cc(Cl)ccc1-c1cc2nc(NCCCN(C)C)n(C)c(=O)c2s1,-10.8,23.1µM*,.,13µM*,-5.6,.
COc1ccc(NC(C)C(=O)N/N=C/c2ccccc2OCc2cccc(Br)c2)cc1 (stereo unspecified),-63.8*,?,2.7%,?,-5.0,13.8%
COCCN1C(=O)c2[nH]nc(-c3ccccc3O)c2C1c1ccc(OCc2ccccc2)c(OC)c1 (stereo unspecified),.,?,.,8.2µM*,0.9,.
CN(C)Cc1c(O)ccc2occ(C(=O)c3ccc(F)cc3)c12,-53.8*,?,?,-29.9%,-4.5,-10.7%
COc1ccc(N(CC(=O)Nc2cc(OC)cc(OC)c2)S(=O)(=O)c2c(C)noc2C)cc1,.,7.31µM*,.,5.8µM*,-6.6,.
COc1cc(OC)c(-c2sc(Nc3ccccc3)n[n+]2-c2ccc(F)cc2)cc1OC,11.4,?,-2.7%,-24.6%,-0.4,-1.6%
Cc1ccc(NC(=S)NCCCO)cc1,.,.,.,.,-1.3,.
Cn1c2ccccc2c2c(C(=O)N3CCN(c4ccccn4)CC3)cn(C3CCCC3)c(=O)c21,-58.6*,?,-10.7%,14.6µM*,-2.9,-19.0%
COc1cccc(/C=N/NC(=O)c2ccc([N+](=O)[O-])cc2Cl)c1O,68.6,4.61µM*,0.355µM*,4.61µM*,9.9,0.631µM*
CCc1ccc(/C=C/C(=O)NCc2ccco2)o1,.,.,.,.,-3.6,.
CCC(=O)NC(Nc1sc2c(c1C(=O)OC)CCC2)C(Cl)(Cl)Cl (stereo unspecified),11.5,14.6µM*,-3.0%[10 µM],14.6µM*,-1.0,-0.6%
CCSC1=N/C(=C\c2ccc(-c3ccccc3[N+](=O)[O-])o2)C(=O)S1,0.0,3.9%,0.8%,?,5.7,-7.4%
COc1ccc(OC)c(N(CC(=O)Nc2ccccc2F)S(=O)(=O)c2ccccc2)c1,-4.1,-3.2%,.,-27.1%,-8.3,.
CCCCOc1ccc(C(=O)NCCS(=O)(=O)N2CCN(c3ccc(F)cc3)CC2)cc1,.,-25.3%,.,-17.2%,2.2,.
NS(=O)(=O)c1ccc(N/C=C\C(=O)c2ccc(F)cc2)cc1,-1.5,-8.8%,36.6%,?,-8.7,?
OC(c1ccccc1)c1nc(-c2cc3ccccc3o2)cs1 (stereo unspecified),27.0,-27.5%,.,-16.3%,-5.1,.
COc1ccc(CCc2ccc3ccccc3n2)cc1,-1.5,5.9%,.,?,-12.3,.
SMILES,IL1B secr inh,TDP1 cell CPT,RORgamma inh,TDP1 cell noCPT,LDHA inh,VP16 counter
CC1C(=O)N(Cc2cn(Cc3ccco3)nn2)CCS(=O)(=O)N1Cc1ccc(-c2ccccc2C(F)(F)F)cc1 (stereo unspecified),-59.5*,?,.,?,-10.6,.
O=C(Nc1nccs1)C1(S(=O)(=O)c2ccc(Cl)cc2)CC1,-8.7,-15.2%,7.08µM*,-20.9%,-4.1,?
COc1ccccc1NC(=O)CSc1ncc2c(n1)-c1cc(Cl)ccc1N(C)S2(=O)=O,.,7.31µM*,.,10.3µM*,-1.7,.
CCCOc1c(Cl)cc(/C=C/C(=O)c2ccc(O)c(OC)c2)cc1OCC,.,.,.,.,4.8,.
Cn1c(NCc2ccccc2F)nc2cc(-c3cccc(C(F)(F)F)c3)sc2c1=O,25.9,13µM*,.,14.6µM*,1.5,.
CC1CCN(C(=O)c2[nH]cnc2C(=O)N[C@@H](Cc2ccccc2)C(=O)OC(C)(C)C)CC1,21.5,?,?,-24.5%,7.5,20µM*
Nc1c(C(=O)c2ccc(Cl)cc2)sc2c1c(=O)[nH]c(=O)n2-c1ccccc1,50.8,13.5%,?,0.0%,-11.8,-14.8%
Cc1ccccc1N1CCN(CCN2C(=O)CC(=C3c4ccccc4-c4ccccc43)C2=O)CC1,0.0,-29.0%,.,-28.3%,1.2,.
Cc1ccc(-c2ccc3cc(C)ccc3n2)cc1,.,.,.,.,1.5,.
COc1ccccc1-c1cc(C(=O)N/N=C\c2cnn(C)c2C)c2ccccc2n1,13.7,?,?,?,-2.3,11.1%
Cc1ccc(C(=O)/C=C/c2cc(Br)cc(Br)c2O)o1,?,-21.1%,-26.3%,29.1µM*,4.0,-29.8%
CCn1c2c(c(=O)n3ncc(C(=O)N4CCN(c5ccc(C(C)=O)cc5)CC4)c13)CN(Cc1ccc(OC)cc1)CC2,.,4.11µM*,.,2.59µM*,1.1,.
Cc1cc(S(=O)(=O)N2CCCC2)ccc1OCC(=O)Nc1ccccc1Oc1ccccc1,.,.,.,.,-20.7,.
COC(=O)c1c(C)[nH]c(C(=O)OC(C)C(=O)NC2CCCCC2C)c1C (stereo unspecified),-0.2,11.6µM*,.,?,-2.1,.
CNCc1c(OCc2ccccc2)ccc2ccccc12,-85.9*,?,23.9%,?,0.0,-3.2%
CC(=O)Nc1cccc(C(=O)/C=C/c2ccc(C)cc2)c1,-102.2*,9.2µM*,12.6µM*,10.3µM*,-8.5,?
CC(NCC(=O)Nc1cc(S(=O)(=O)N2CCOCC2)ccc1Cl)c1ccc(Cl)cc1Cl (stereo unspecified),-52.2*,?,.,23.1µM*,-0.1,.
COc1cccc(N2CCN(C(C)C(=O)NC34CC5CC(CC(C5)C3)C4)CC2)c1 (stereo unspecified),-15.2,?,10.5%,16.4µM*,0.5,-5.6%
O=C(NCCc1csc(-c2ccc(C(F)(F)F)cc2)n1)c1ccccc1Cl,.,?,.,?,-5.8,.
Cc1ccc(S(=O)(=O)C2(C(=O)Nc3ccc(Cl)c(C(F)(F)F)c3)CC2)cc1,.,?,.,16.4µM*,5.8,.
